Lassa entry inh – qHTS for Inhibitors of binding or entry into cells for Lassa Virus | Lassa virus pseudotype entry inhibition, cell reporter | Potency, µM (doses to about 37.9 µM), inactives show top-dose activity change, negative = inhibition, actives largely listed as inhibitors | 300,000 compounds, 1.2% hits | AID 540256, 2011; calls by dose curve; tested in HEK293 cells; further: potency means the concentration at half of the fitted maximal effect; on the % scale 0 is the no-effect control and ±100 the full control effect; nearly all actives have a fitted effect of over 50% in size
HCV inhibitor – qHTS Assay for Inhibitors of Hepatitis C Virus (HCV). Huh7.5.1 HCVcc-Cre infection, luciferase reporter, 44 h. Potency, µM (highest dose often 41.8 µM), for inactives: at the top dose activity change, negative = inhibition, actives largely listed as inhibitors. 340,000 compounds, 3.4% hits; active means well fitted inhibition curve with a large enough effect; inconclusive means small, poorly fitted or top-dose-only effect, or another doubt; inactive means no such curve, though single readings can be large or run the other way; further: potency means the concentration at half of the fitted maximal effect; on the % scale 0 is the no-effect control and ±100 the full control effect
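After 44 h co-culture of compound, cells and HCVcc-Cre (~0.5 moi), substrate is added for 15 min at room temperature and luciferase measured over 15 sec. Cells were seeded at 1,000/well and pre-cultured 4 h.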
FMDV antiviral – High Throughput Screening for Foot and Mouth Disease Virus Antivirals | FMDV antiviral cell-based qHTS | 410,000 compounds, 1.2% hits | Potency, µM (highest dose often 57.9 µM), for the others: top-dose activity change, negative = inhibition, usual class: inhibitors; calls by dose curve; tested in HEK293T cells; further: read-out not given here; potency means the concentration at half of the fitted maximal effect; on the % scale 0 is the no-effect control and ±100 the full control effect; nearly all actives have a fitted effect of over 45% in size
HCMV antiviral – qHTS Assay for inhibitors of the human cytomegalovirus (HCMV). HFF cells, HCMV-luciferase reporter, 72 h; active compounds read low. 410,000 compounds, 4.5% hits. activity change, negative = inhibition, % at 57.5 µM; in the data active means activity change below about -60%; inconclusive means no clear call, values can overlap the other calls; inactive means above about -39%; further: on the % scale 0 is the no-effect control and ±100 the full control effect
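Steps: HFFs plated, 16 h 37C; compounds added; HCMV-luciferase added to MOI 1 PFU/cell; 72 h 37C; OneGlo reagent, 5 min room temperature; luminescence read, normalized to controls.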
SARS PLP yeast – qHTS of Yeast-based Assay for SARS-CoV PLP; S. cerevisiae expressing SARS-CoV PLpro, growth rescue; Potency, µM (series often up to 32.9 µM), for inactives: top-dose activity, positive = growth rescue, hits mostly activators; 330,000 compounds, 0.19% hits; calls by dose curve; further: potency means the concentration at half of the fitted maximal effect; 0% is about no effect; nearly all actives have a fitted effect of over 55% in size
MARV entry inh – qHTS for inhibitors of binding or entry into cells for Marburg Virus; Marburg virus pseudotyped entry inhibition, cell reporter; 300,000 compounds, 1.8% hits; Potency, µM (titrated, usually from 37.8 µM), for the others: at the highest dose activity change, negative = inhibition, most hits filed as inhibitors; AID 540276, 2011; calls by dose curve; tested in HEK293 cells; further: potency means the concentration at half of the fitted maximal effect; on the % scale 0 is the no-effect control and ±100 the full control effect
Active calls of the source: *; ? = inconclusive; / = not tested or not shown; + = active, no number; [ ] = another dose, or the depositor's remark. In the library only some 8% were active in any assay of this set; here they are far more common.

SMILES	Lassa entry inh	HCV inhibitor	FMDV antiviral	HCMV antiviral	SARS PLP yeast	MARV entry inh
COc1cc(-c2nc3ccc4ccccc4c3c3c2CCC3)cc(OC)c1OC	-21%	5.6µM*	?	41	-12%	-17%
COc1ccc(-c2ccc(=O)n(CC(=O)Nc3ccc(OC)c(OC)c3)n2)cc1	-30%[46.1 µM]	/	-12%	+	/	/
Cc1cc(Br)ccc1OCCCCN1CCCCC1	-8%	10µM*	-16%	-36	1%	?
COc1ccc2c(c1)c(C(C)=O)c(C)n2-c1ccc(C(C)=O)cc1	10%[46.1 µM]	8%	-24%	-74*	1%	0%[46.1 µM]
C=CCSC1=C(C#N)C(c2ccccc2Cl)C(C(=O)c2cccs2)C(O)(C(F)(F)F)N1 (centres undefined)	-2%	?	-23%	-70*	-28%	?
Cc1cccc(Nc2nc(N)c([N+](=O)[O-])c(NCc3ccco3)n2)c1	2%	?	?	16	-3%	?
CNc1ccc(Br)cc(C(=O)/C=C/c2ccc(OC)cc2OC)c1=O	-1%	-28%	?	-66*	-29%	-7%
COC(=O)c1ccc(N2CCCCC2)c(NS(=O)(=O)c2ccc(C)cc2)c1	-3%	13µM*	/	9	-16%	?
Cn1nnc2c[n+](CC(=O)c3ccc(Cl)cc3)cc(Br)c21	?	?	?	-96*	1%	?
CCOc1cc(/C=C/C(=O)c2ccc3c(c2)OCCO3)ccc1OCC(=O)N(C)C	/	?	14µM*	-77*	1%	?
CCOC(=O)N1CCC(NC(=O)c2ccc3c(c2)N(Cc2ccc(Cl)cc2)C(=O)c2ccccc2S3=O)CC1 (centres undefined)	-24%[46.1 µM]	/	-26%	-82*	/	?
Cc1ccc(-c2nnc(SCc3ccccc3F)o2)cc1	?	?	10%	79	-18%	16µM*
Cc1ccc(S(=O)(=O)Nc2cc(C(=O)N3CCC4(CC3)OCCO4)ccc2N2CCCCC2)cc1	?	-5%	34%	?	-3%	?
COc1ccc(Cl)cc1NC(=O)c1cn(C2CCCC2)c(=O)c2c1c1ccccc1n2C	20%[46.1 µM]	/	0%	-15	/	?
C[C@@H]1COc2cccc(NCCCN3CCOCC3)c2S(=O)(=O)N1	/	/	/	-5	/	/
CCOC(=O)c1cccc(NC(=O)CN2CCN(c3ccc(OC)cc3)CC2)c1	1.1µM*	4%	-23%	10	?	-12%
Cc1cc(NC(=O)c2ccc(NC(=O)C3CCCO3)cc2)ccc1Br (centres undefined)	/	-1%	?	-74*	0%	/
CC(C)(C)OC(=O)N(CCc1ccccc1)Cc1ccc(OCc2cccc(NC(=O)C3CCCC3)c2)cc1	/	-17%[8.37 µM]	-24%	-4	/	/
COC(=O)C1=C2C=CCCN2C(=O)NC1c1ccccc1 (centres undefined)	/	/	/	/	/	-17%[14.2 µM]
O=C(NCCOCCn1c(=O)oc2ccccc21)Nc1ccc(F)cc1F	-7%[46.1 µM]	/	-14%	5	/	0%[46.1 µM]
COc1ccc(OC)c(S(=O)(=O)NCCc2csc3nc(-c4ccccc4)nn23)c1	-22%[46.1 µM]	/	72%	38	/	/
COC(=O)c1sccc1S(=O)(=O)N(CC(=O)NCc1ccc(F)cc1)c1ccc(C)c(C)c1	-17%[46.1 µM]	/	0%	3	/	/
Cc1ccc(-c2noc(-c3ccc(N4CCOCC4)c([N+](=O)[O-])c3)n2)cc1	28%[46.1 µM]	/	-22%	-32	/	16%[46.1 µM]
COCc1ccc(CN2CCC(C(=O)Nc3cccc(-c4cccc(Cl)c4)c3)CC2)o1	?	10µM*	?	42	-3%	?
COc1ccccc1OCCSc1nnc(C)n1-c1ccccc1	-6%	20%	17%	26	4%	-12%[46.1 µM]
SMILES	Lassa entry inh	HCV inhibitor	FMDV antiviral	HCMV antiviral	SARS PLP yeast	MARV entry inh
COc1cccc(/C=C/c2ccc3cccc(O)c3n2)c1OC	/	10µM*	2%	2	-5%	/
CCN(CC)CCC(=O)N1C/C(=C/c2ccccc2)C(=O)/C(=C\c2ccccc2)C1	10µM*	?	3.5µM*	-100*	/	11µM*
S=C(NCc1cccs1)Nc1cc(Cl)cc(Cl)c1	-5%[46.1 µM]	?	1%	-100*	-6%	?
CCC(Sc1nc2c(sc3ccccc32)c(=O)n1CCc1ccc(OC)c(OC)c1)C(=O)N(CC)CC (centres undefined)	?	/	-6%	-5	/	/
CCOC(=O)C1=CN(CCc2cn(Cc3ccccc3)nn2)C(=O)NC1c1ccccc1 (centres undefined)	/	/	/	/	/	-8%[14.2 µM]
CC1CCN(C(=O)COC(=O)Cn2cnc3ccccc32)CC1	-13%	13%	-6%	-67*	20%	?
CCc1cccc(C)c1NC(=O)Cn1c(=O)cc(C(F)(F)F)c2c(C)nn(C)c21	-13%[46.1 µM]	/	-17%	5	/	/

Screening data as filed in PubChem BioAssay.
